Assay results from PubChem BioAssay (EPA / NIEHS).
Active and inactive are the calls of the source. How the source made its calls: active means hit-call score of the fitted dose curve at least 0.9, where 1 is the maximum; inactive means score below 0.9.

Assays:
Settings in all cases: mRNA level, 48 h; actives raise or lower the signal
[1] = read-out: Cytochrome P450 (CYP1A1), CYP1A1 (gene 1543); assay: LTEA_HepaRG_CYP1A1: Life Technologies and Expression Analysis (LTEA) Assay for Cytochrome P450 (CYP1A1) using HepaRG (AID 2283454)
Summary of the method: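 HepaRG, 48 h post-plating switched to serum-free induction medium; 8-pt conc-response (top 100 uM, half-log, 0.5% DMSO), duplicates, 48 h. Lysis in RLT, TaqMan qRT-PCR for CYP1A1; gain or loss vs DMSO.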

[2] = read-out: CFLAR gene, CFLAR (gene 8837); assay: LTEA_HepaRG_CFLAR: Life Technologies and Expression Analysis (LTEA) Assay for CFLAR gene using HepaRG (AID 2283455)
Summary of the method: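 qRT-PCR read-out (Fluidigm/TaqMan) of CFLAR mRNA, normalized to three housekeeping genes, in differentiated human HepaRG cells after 48 h chemical exposure; 8-point half-log series from 100 uM in 0.5% DMSO; bidirectional curve fitting versus DMSO.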

[3] = read-out: Forkhead box O1 (FOXO1), FOXO1 (gene 2308); assay: LTEA_HepaRG_FOXO1: Life Technologies and Expression Analysis (LTEA) Assay for Forkhead box O1 (FOXO1) using HepaRG (AID 2283456)
Summary of the method: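 HepaRG, 48 h exposure, 8-pt half-log series from 100 uM in 0.5% DMSO, duplicates; Fluidigm qRT-PCR mRNA, housekeeping-normalised; bidirectional fit vs DMSO baseline.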

[4] = read-out: Forkhead box O3 (FOXO3), FOXO3 (gene 2309); assay: LTEA_HepaRG_FOXO3: Life Technologies and Expression Analysis (LTEA) Assay for Forkhead box O3 (FOXO3) using HepaRG (AID 2283459)
Summary of the method: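 qRT-PCR readout of FOXO3 transcript, normalized to three housekeeping genes (ACTB, GAPDH, POLR2A); gain or loss fitted against 0.5% DMSO vehicle. HepaRG cells, 48 h chemical exposure, 8-point half-log series, top 100 uM.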

[5] = read-out: growth arrest and DNA damage 45 (GADD45B), GADD45B (gene 4616); assay: LTEA_HepaRG_GADD45B: Life Technologies and Expression Analysis (LTEA) Assay for growth arrest and DNA damage 45 (GADD45B) using HepaRG (AID 2283461)
Summary of the method: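 HepaRG, ~100,000 cells/well, 48 h plating; serum-free induction medium; cpd 100 uM top, half-log x8, 0.5% DMSO, duplicate, 48 h; lysis in RLT, RNA isolation, qRT-PCR; norm ACTB/GAPDH/POLR2A; bidirectional fit vs DMSO.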

[6] = read-out: ABC Transporter (ABCC3), ABCC3 (gene 8714); assay: LTEA_HepaRG_ABCC3: Life Technologies and Expression Analysis (LTEA) Assay for ABC Transporter (ABCC3) using HepaRG (AID 2283462)
Summary of the method: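 Human HepaRG, 48 h dosing, 8-pt half-log series from 100 uM, 0.5% DMSO vehicle, duplicates. ABCC3 mRNA by TaqMan qRT-PCR, housekeeping-normalized; bidirectional curve fit vs DMSO.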

[7] = read-out: ABC Transporter (ABCB11), ABCB11 (gene 8647); assay: LTEA_HepaRG_ABCB11: Life Technologies and Expression Analysis (LTEA) Assay for ABC Transporter (ABCB11) using HepaRG (AID 2283463)
Summary of the method: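 HepaRG, 48 h exposure, 8-pt half-log CRC top 100 uM, 0.5% DMSO vehicle, duplicates. Readout: TaqMan qRT-PCR of ABCB11 mRNA, housekeeping-normalized (ACTB/GAPDH/POLR2A). Bidirectional fit vs DMSO baseline.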

[8] = read-out: ABC Transporter (ABCC2), ABCC2 (gene 1244); assay: LTEA_HepaRG_ABCC2: Life Technologies and Expression Analysis (LTEA) Assay for ABC Transporter (ABCC2) using HepaRG (AID 2283464)
Summary of the method: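 HepaRG, 48 h post-plating; serum-free induction medium; cpd 8-pt, 100 uM top, half-log, 0.5% DMSO, duplicate, 48 h. Readout: ABCC2 mRNA by qRT-PCR, norm. ACTB/GAPDH/POLR2A. Bidirectional fit vs DMSO baseline.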

[9] = read-out: Broad substrate specificity ATP-binding cassette transporter ABCG2 (Homo sapiens) (UniProt Q9UNQ0); assay: LTEA_HepaRG_ABCG2: Life Technologies and Expression Analysis (LTEA) Assay for ABC Transporter (ABCG2) using HepaRG (AID 2283465)
Summary of the method: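 HepaRG, 48 h exposure, 8-pt half-log series from 100 uM, 0.5% DMSO vehicle, duplicates. Readout: ABCG2 transcript by qRT-PCR (Fluidigm array), housekeeping-normalized; bidirectional curve fit relative to DMSO baseline.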

[10] = read-out: ATP-citrate lyase (ACLY), ACLY (gene 47); assay: LTEA_HepaRG_ACLY: Life Technologies and Expression Analysis (LTEA) Assay for ATP-citrate lyase (ACLY) using HepaRG (AID 2283466)
Summary of the method: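 qRT-PCR readout of ACLY transcript after 48 h chemical treatment of HepaRG cells; expression normalized to three housekeeping genes. Eight-point half-log series, highest 100 uM, 0.5% DMSO vehicle. Gain or loss fitted against DMSO baseline.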

[11] = read-out: Alkaline Phosphatase, Placental (ALPP) gene, ALPP (gene 250); assay: LTEA_HepaRG_ALPP: Life Technologies and Expression Analysis (LTEA) Assay for Alkaline Phosphatase, Placental (ALPP) gene using HepaRG (AID 2283468);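 on AC50: differentiated human HepaRG liver cells in serum-free induction medium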
Summary of the method: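 HepaRG, 48 h plating then 48 h dosing, serum-free induction medium, 0.5% DMSO. 8 conc, half-log, max 100 uM, duplicates. Endpoint: ALPP transcript by qRT-PCR, housekeeping-normalized; gain or loss fitted vs DMSO.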

[12] = read-out: Bcl-2 (BAD) gene, BAD (gene 572); assay: LTEA_HepaRG_BAD: Life Technologies and Expression Analysis (LTEA) Assay for Bcl-2 (BAD) gene using HepaRG (AID 2283469)
Summary of the method: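 HepaRG, 48 h exposure, 8-pt half-log curve from 100 uM in 0.5% DMSO, duplicates. Readout: TaqMan qRT-PCR for BAD mRNA, housekeeping-normalised (ACTB/GAPDH/POLR2A); gain or loss fitted against DMSO baseline.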

[13] = read-out: Bcl-2 (BAX) gene, BAX (gene 581); assay: LTEA_HepaRG_BAX: Life Technologies and Expression Analysis (LTEA) Assay for Bcl-2 (BAX) gene using HepaRG (AID 2283470)
Summary of the method: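 Cells were thawed, plated for 48 h, moved to serum-free induction medium and dosed for 48 h (highest concentration 100 uM, half-log steps, 0.5% DMSO). Total RNA was then analysed for BAX expression by qRT-PCR.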

[14] = read-out: adenosine kinase (ADK) gene, ADK (gene 132); assay: LTEA_HepaRG_ADK: Life Technologies and Expression Analysis (LTEA) Assay for adenosine kinase (ADK) gene using HepaRG (AID 2283471)
Summary of the method: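 Differentiated HepaRG cells dosed 48 h in serum-free induction medium, 0.5% DMSO vehicle, eight half-log concentrations from 100 uM, in duplicate. ADK mRNA by TaqMan qRT-PCR normalised to ACTB, GAPDH, POLR2A; bidirectional fit versus DMSO.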

[15] = read-out: Alpha-fetoprotein (AFP) gene, AFP (gene 174); assay: LTEA_HepaRG_AFP: Life Technologies and Expression Analysis (LTEA) Assay for Alpha-fetoprotein (AFP) gene using HepaRG (AID 2283472)
Summary of the method: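 Chemicals were tested on differentiated HepaRG cells for 48 hours at eight concentrations up to 100 uM, with 0.5% DMSO as vehicle. AFP expression was then quantified by qRT-PCR and analyzed for gain or loss relative to DMSO.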

BCL2L11 (gene 10018) = assay: LTEA_HepaRG_BCL2L11: Life Technologies and Expression Analysis (LTEA) Assay for Bcl-2 (BCL2L11) gene using HepaRG (AID 2283473)
Summary of the method: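 Read-out is BCL2L11 transcript level by qRT-PCR, normalized to three housekeeping genes and fitted bidirectionally against 0.5% DMSO vehicle. HepaRG cells received chemicals for 48 h in serum-free induction medium, 100 uM down in half-log dilutions.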

[16] = read-out: growth arrest and DNA damage 45 (GADD45A), GADD45A (gene 1647); assay: LTEA_HepaRG_GADD45A: Life Technologies and Expression Analysis (LTEA) Assay for growth arrest and DNA damage 45 (GADD45A) using HepaRG (AID 2283458)
Summary of the method: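 Transcript induction or loss, quantified by TaqMan qRT-PCR against three housekeeping genes, is the read-out. HepaRG cells received chemicals for 48 h across eight half-log concentrations from 100 uM in 0.5% DMSO; gain and loss fitted relative to DMSO.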

[17] = read-out: ABC Transporter (ABCB1), ABCB1 (gene 5243); assay: LTEA_HepaRG_ABCB1: Life Technologies and Expression Analysis (LTEA) Assay for ABC Transporter (ABCB1) using HepaRG (AID 2283460)
Summary of the method: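 HepaRG, 48 h exposure, 8-pt half-log series from 100 uM, 0.5% DMSO vehicle, duplicates. Readout: ABCB1 transcript by Fluidigm TaqMan qRT-PCR, housekeeping-normalized; bidirectional curve fit vs DMSO baseline.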

[18] = read-out: Peroxisomal acyl-coenzyme A oxidase 1 (ACOX1) gene, ACOX1 (gene 51); assay: LTEA_HepaRG_ACOX1: Life Technologies and Expression Analysis (LTEA) Assay for Peroxisomal acyl-coenzyme A oxidase 1 (ACOX1) gene using HepaRG (AID 2283467)
Summary of the method: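 HepaRG, 48 h chemical exposure, 8-pt half-log series from 100 uM top, 0.5% DMSO vehicle, duplicates. Readout: ACOX1 mRNA by Fluidigm qRT-PCR, housekeeping-normalized; bidirectional fit vs DMSO baseline.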

Measured: AC50

Sequence of Broad substrate specificity ATP-binding cassette transporter ABCG2 (Homo sapiens) (Q9UNQ0 whole entry, looked up): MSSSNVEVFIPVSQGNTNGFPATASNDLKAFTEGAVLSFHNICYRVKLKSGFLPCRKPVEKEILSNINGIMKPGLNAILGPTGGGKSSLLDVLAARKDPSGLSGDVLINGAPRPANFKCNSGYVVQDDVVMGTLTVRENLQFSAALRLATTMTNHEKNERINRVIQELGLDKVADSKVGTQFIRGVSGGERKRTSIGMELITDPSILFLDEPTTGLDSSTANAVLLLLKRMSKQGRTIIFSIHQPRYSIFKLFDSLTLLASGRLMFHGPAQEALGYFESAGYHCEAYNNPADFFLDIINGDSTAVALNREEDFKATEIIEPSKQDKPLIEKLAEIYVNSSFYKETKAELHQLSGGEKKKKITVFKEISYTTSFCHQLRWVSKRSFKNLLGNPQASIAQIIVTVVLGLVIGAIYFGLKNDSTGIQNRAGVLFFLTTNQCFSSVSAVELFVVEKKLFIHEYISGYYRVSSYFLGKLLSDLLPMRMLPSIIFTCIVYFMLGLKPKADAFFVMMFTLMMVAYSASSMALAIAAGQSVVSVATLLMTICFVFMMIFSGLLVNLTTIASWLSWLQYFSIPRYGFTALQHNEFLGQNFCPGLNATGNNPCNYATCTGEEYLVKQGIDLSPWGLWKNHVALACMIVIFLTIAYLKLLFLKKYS

CCCCCCCCCCCCCCCCO
inactive: [2] | [3] | [4] | [5] | [6] | [7] | [8] | [9] | [10] | [11] | [12] | [13] | [14] | [15] | BCL2L11 (gene 10018)
active: [1] 8.36 µM

COC(=O)[C@H]1[C@H]2C[C@@H]3c4[nH]c5cc(OC)ccc5c4CCN3C[C@H]2C[C@@H](OC(=O)c2cc(OC)c(OC)c(OC)c2)[C@@H]1OC
active: [17] 9.75 µM | [6] 49.8 µM | [7] 31.4 µM | [8] 67.4 µM | [18] 42.2 µM | [11] 25.9 µM | [15] 60.8 µM
inactive: [2] | [3] | [16] | [4] | [5] | [9] | [12] | [13] | BCL2L11 (gene 10018)

O=C(N[C@@H](c1ccccc1)[C@@H]1CCCCN1)c1cccc(C(F)(F)F)c1Cl
inactive: [1] | [9] | [12] | [13]
active: [2] 77.2 µM | [3] 75.9 µM | [4] 73.4 µM | [5] 50 µM | [6] 12.9 µM | [7] 24.1 µM | [8] 78.1 µM | [10] 11.4 µM | [11] 10.8 µM | [15] 25.5 µM | BCL2L11 (gene 10018) 85.7 µM

CC(C)c1cccc(C(C)C)c1NC(=O)NS(=O)(=O)c1cc(C(C)(C)O)co1
active: [8] 3.34 µM | [9] 12.6 µM
inactive: [1] | [2] | [3] | [4] | [5] | [6] | [7] | [10] | [18] | [11] | [12] | [13] | [14] | [15] | BCL2L11 (gene 10018)

CCCC(=O)O
inactive: [1] | [2] | [3] | [5] | [6] | [7] | [8] | [9] | [10] | [18] | [11] | [12] | [13] | [15] | BCL2L11 (gene 10018)

CCCC[C@H]1CN(CC2CCOCC2)C(=O)OC12CCN(C1(C)CCN(C(=O)c3c(C)ncnc3C)CC1)CC2
inactive: [1] | [2] | [3] | [4] | [17] | [5] | [6] | [7] | [8] | [9] | [10] | [11] | [12] | [13] | [15] | BCL2L11 (gene 10018)

CC(COCC(C)OC(=O)c1ccccc1)OC(=O)c1ccccc1 (configuration not stated)
inactive: [2] | [3] | [4] | [17] | [5] | [6] | [7] | [8] | [9] | [10] | [11] | [12] | [13] | [14] | [15] | BCL2L11 (gene 10018)
active: [1] 87.6 µM

Nc1nc(=S)c2[nH]cnc2[nH]1
inactive: [2] | [3] | [4] | [5] | [11] | [12] | BCL2L11 (gene 10018)
active: [1] 76.1 µM | [6] 13.9 µM | [7] 7.88 µM | [8] 21.1 µM | [9] 8.31 µM | [10] 10.2 µM | [13] 3.39 µM | [15] 6.35 µM
